Our source for the Potency and outcome values is PubChem BioAssay (Tox21).

The nature of experiment [1]: qHTS assay to identify aromatase inhibitors - cell viability counter screen (AID 743084).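 Also: cells stimulated with testosterone during compound exposure; nearly all actives have a fitted effect of over 55% in size.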 Also: potency is read from the fitted curve at half-maximal effect. In general terms: Quantitative high-throughput screening tests each substance at several concentrations.
Experiment [2] has as its target Aryl hydrocarbon receptor (Homo sapiens) (UniProt P35869). The experiment is described as follows: qHTS assay to identify small molecule that activate the aryl hydrocarbon receptor (AhR) signaling pathway (AID 743085).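 Also: HG2L7.5c1 human HepG2 liver cells with stably integrated DRE-driven firefly reporter; series mostly up to about 70 µM; nearly all actives have a fitted effect of over 15% in size.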 In outline:
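Stably transfected human liver carcinoma cells (HG2L7.5c1; 20 DRE-firefly luciferase) were incubated 5 h, dosed, and kept 24 h at 37C. Agonism was scored from increased luciferase luminescence.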

Experiment [3] is described as follows: qHTS assay to identify small molecule that activate the aryl hydrocarbon receptor (AhR) signaling pathway - cell viability counter screen (AID 743086). Also: series mostly up to about 70 µM; nearly all actives have a fitted effect of over 45% in size. In a few lines: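 Cytotoxicity counter screen: CellTiter-Fluor signal (30 min, 37 C) in 4000 HepG2 cells/well carrying the DRE-luciferase reporter, following 24 h compound exposure at 37 C.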
Experiment [4] addresses Peroxisome proliferator-activated receptor gamma (Homo sapiens) (UniProt P37231). The experiment is described as follows: qHTS assay to identify small molecule agonists of the peroxisome proliferator-activated receptor gamma (PPARg) signaling pathway (AID 743094; active = well fitted activation curve with a large enough effect in the signal ratio in the repeat runs, not every such curve was filed as active; the % refers to the signal ratio). In a few lines:
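Beta-lactamase FRET fluorescence was the read-out after a 1 h room-temperature substrate step, following 17 h compound treatment at 37C of HEK293H cells expressing a UAS-driven bla reporter responsive to PPARg.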

The target is the same in experiment [5]. The experiment in a line: qHTS assay to identify small molecule antagonists of the peroxisome proliferator-activated receptor gamma (PPARg) signaling pathway (AID 743191; calls by dose curve; also: nearly all actives have a fitted effect of over 30% in size; also: potency is read from the fitted curve at half-maximal effect). In a few lines: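 Beta-lactamase reporter under UAS control in HEK293H PPARg-bla cells; compound treatment 17 h at 37C. Read-out: fluorescence intensity after 1 h room-temperature incubation with LiveBLAzer B/G FRET substrate.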

Experiment [6] is described as follows: qHTS assay for small molecule agonists of the antioxidant response element (ARE) signaling pathway (AID 743202; active = well fitted activation curve with a large enough effect in the signal ratio in the repeat runs, not every such curve was filed as active; the % refers to the signal ratio). In outline:
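An ARE-responsive beta-lactamase gene stably integrated in HepG2 cells serves as reporter. After 5 h plating and 16 h compound incubation at 37 C, fluorescence of the B/G FRET substrate was measured.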

Experiment [7] can be described thus: qHTS assay for small molecule agonists of the antioxidant response element (ARE) signaling pathway - cell viability counter screen (AID 743203; calls by dose curve; also: nearly all actives have a fitted effect of over 55% in size). In outline:
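HepG2 cells carrying ARE-driven beta-lactamase; 2,000 cells/well; 5 hrs plating; compound pinned from DMSO; 16 hrs 37C/5% CO2; CellTiter-Glo added; 30 min RT; luminescence.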

Experiment [8] is described as follows: qHTS assay for small molecule activators of the heat shock response signaling pathway - cell viability counter screen (AID 743209). Also: nearly all actives have a fitted effect of over 50% in size. In a few lines:
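Luminescence from CellTiter-Glo, added after the beta-lactamase FRET read, gave the viability signal. Cells were HSE-bla HeLa treated with DMSO-dissolved compounds for 5 h at 37 C following overnight plating.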

Experiment [9] in a line: qHTS assay for small molecule activators of the heat shock response signaling pathway (AID 743210; active = well fitted activation curve with a large enough effect in the signal ratio in the repeat runs, with a control signal flat, not every such curve was filed as active; the % refers to the signal ratio;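 also: HeLa cells with beta-lactamase reporter driven by heat shock elements; series mostly up to about 63 µM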). In a few lines: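 In HSE-bla HeLa cells, 5 h compound incubation (37 C) precedes addition of LiveBLAzer B/G substrate; after 2.5 h at room temperature, fluorescence intensity indicates reporter induction.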
Experiment [10] is described as follows: qHTS assay to identify small molecule agonists of the peroxisome proliferator-activated receptor delta (PPARd) signaling pathway - cell viability counter screen (AID 743211). Also: nearly all actives have a fitted effect of over 55% in size. In outline: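 In the same wells used for beta-lactamase reporter measurement, cytotoxicity is scored by CellTiter-Glo. HEK293H PPARd-bla cells receive compound for 17 h at 37C following a 5 h settling period.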

The target in experiment [11] is Peroxisome proliferator-activated receptor delta (Homo sapiens) (UniProt Q03181). The experiment in a line: qHTS assay to identify small molecule agonists of the peroxisome proliferator-activated receptor delta (PPARd) signaling pathway (AID 743212; calls by dose curve). In a few lines:
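HEK293H UAS-bla reporter cells, human PPARd system; compounds delivered in DMSO after 5 h plating, then at 37 C. Beta-lactamase FRET read, 2 h RT substrate step.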

Experiment [12] in a line: qHTS assay to identify small molecule antagonists of the peroxisome proliferator-activated receptor delta (PPARd) signaling pathway - cell viability counter screen (AID 743213). Also: nearly all actives have a fitted effect of over 50% in size. In outline:
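In this counter screen, HEK293H cells carrying a UAS-beta-lactamase reporter are co-treated with test compounds and 300 nM L165041 (final) for 17 h at 37 C; cell viability is quantified by CellTiter-Glo luminescence.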

A short description of experiment [13]: qHTS assay to identify small molecule agonists of the farnesoid-X-receptor (FXR) signaling pathway - cell viability counter screen (AID 743218). Also: nearly all actives have a fitted effect of over 45% in size. In outline:
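HEK 293T FXR-bla cells; 5 h pre-incubation, 16 h compound exposure at 37 C; LiveBLAzer substrate 2 h RT, then CellTiter-Glo 30 min RT, luminescence.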

A short description of experiment [14]: qHTS assay to identify small molecule antagonists of the farnesoid-X-receptor (FXR) signaling pathway - cell viability counter screen (AID 743221; active = well fitted cell-killing curve with a large enough effect in the repeat runs, not every such curve was filed as active; also: nearly all actives have a fitted effect of over 50% in size). In a few lines: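 Here viability was scored by luminescence after CellTiter-Glo addition to wells already read for beta-lactamase. Prior treatment: compound plus CDCA (50 uM final), 16 h, 37 C, HEK 293T FXR-bla cells.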

For experiment [15], the target named is Vitamin D3 receptor (Homo sapiens) (UniProt P11473). The experiment is described as follows: qHTS assay to identify small molecule agonists of the vitamin D receptor (VDR) signaling pathway (AID 743222; calls by dose curve). In outline:
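VDR-bla cells, 2,000/well; 4 h preincubation 37C; cpd (DMSO) 16 h; LiveBLAzer B/G substrate 2 h RT; fluorescence intensity read.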

Experiment [16] has the same target. The experiment in a line: qHTS assay to identify small molecule antagonists of the vitamin D receptor (VDR) signaling pathway (AID 743223; active = well fitted inhibition curve with a large enough effect in the signal ratio in the repeat runs, not every such curve was filed as active; the % refers to the signal ratio). In a few lines: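 Inhibition of agonist-driven VDR signalling is scored in VDR-bla cells: 3 nM final 1alpha,25-dihydroxyvitamin D3 plus compound, 16 h at 37C, then beta-lactamase detection by FRET substrate fluorescence after 2 h.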

Experiment [17] in a line: qHTS assay to identify small molecule antagonists of the peroxisome proliferator-activated receptor gamma (PPARg) signaling pathway - cell viability counter screen (AID 743194). Also: nearly all actives have a fitted effect of over 55% in size. Conditions: Potency: co-treated with 50 nM rosiglitazone. In a few lines:
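Viability was measured as CellTiter-Glo luminescence in GeneBLAzer PPARg UAS-bla HEK293H cells. These cells had been exposed 17 h at 37 C to compounds together with rosiglitazone at 50 nM final, with the beta-lactamase readout taken in the same wells.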

Experiment [18] concerns the target Peroxisome proliferator-activated receptor delta (Homo sapiens) (UniProt Q03181). The experiment is described as follows: qHTS assay to identify small molecule antagonists of the peroxisome proliferator-activated receptor delta (PPARd) signaling pathway (AID 743215; active = well fitted inhibition curve with a large enough effect in the signal ratio in the repeat runs, not every such curve was filed as active; the % refers to the signal ratio;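 also: cells stimulated with agonist L165041 at 300 nM final during compound exposure; series mostly up to about 62 µM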). In outline: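 Read-out is beta-lactamase FRET fluorescence, measured 2 h after substrate addition at room temperature. Beforehand, UAS-bla HEK293H cells carrying the PPARd reporter were exposed to compounds with L165041 at 300 nM final for 17 h at 37 C.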

Experiment [19] addresses Bile acid receptor (Homo sapiens) (UniProt Q96RI1). The experiment is described as follows: qHTS assay to identify small molecule antagonists of the farnesoid-X-receptor (FXR) signaling pathway (AID 743217; active = well fitted inhibition curve with a large enough effect in the signal ratio in the repeat runs, not every such curve was filed as active; the % refers to the signal ratio). In outline: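 HEK 293T FXR-UAS-bla, 5000 cells/well; compound + CDCA 50 uM final; 16 h, 37 °C; B/G FRET substrate 2 h RT; fluorescence.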
Experiment [20] shares this target. The experiment in a line: qHTS assay to identify small molecule agonists of the farnesoid-X-receptor (FXR) signaling pathway (AID 743220; active = well fitted activation curve with a large enough effect in the signal ratio in the repeat runs, not every such curve was filed as active; the % refers to the signal ratio). In a few lines: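 Beta-lactamase reporter under UAS control in GeneBLAzer FXR HEK 293T cells (5000/well) measured with LiveBLAzer FRET substrate after 2 h at room temperature. Compound exposure lasted 16 h at 37C.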

Results filed as inconclusive are left out. The source made the active and inactive calls. Unless noted, calls follow the shape of the dose curve; as a rule, active = well fitted curve in the direction sought with a large enough effect in the repeat runs; inconclusive = weak or mixed curves; inactive = no such curve, though single readings can be large; an effect the other way counts as inactive or inconclusive.

Peroxisome proliferator-activated receptor gamma (Homo sapiens), sequence (P37231 whole entry, looked up): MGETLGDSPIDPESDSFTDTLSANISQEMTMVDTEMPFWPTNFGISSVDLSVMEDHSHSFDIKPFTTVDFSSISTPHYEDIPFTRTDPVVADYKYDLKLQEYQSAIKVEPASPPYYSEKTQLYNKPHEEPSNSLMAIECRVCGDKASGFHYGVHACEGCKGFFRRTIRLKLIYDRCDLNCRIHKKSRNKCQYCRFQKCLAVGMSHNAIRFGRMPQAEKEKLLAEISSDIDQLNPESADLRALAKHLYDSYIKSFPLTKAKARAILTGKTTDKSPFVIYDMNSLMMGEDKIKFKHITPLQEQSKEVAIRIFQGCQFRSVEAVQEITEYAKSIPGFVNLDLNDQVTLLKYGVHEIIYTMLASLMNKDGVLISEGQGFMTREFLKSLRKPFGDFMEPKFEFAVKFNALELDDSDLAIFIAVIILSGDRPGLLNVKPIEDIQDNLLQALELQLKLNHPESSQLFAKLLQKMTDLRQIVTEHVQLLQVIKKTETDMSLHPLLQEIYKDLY
Bile acid receptor (Homo sapiens), sequence (Q96RI1 whole entry, looked up): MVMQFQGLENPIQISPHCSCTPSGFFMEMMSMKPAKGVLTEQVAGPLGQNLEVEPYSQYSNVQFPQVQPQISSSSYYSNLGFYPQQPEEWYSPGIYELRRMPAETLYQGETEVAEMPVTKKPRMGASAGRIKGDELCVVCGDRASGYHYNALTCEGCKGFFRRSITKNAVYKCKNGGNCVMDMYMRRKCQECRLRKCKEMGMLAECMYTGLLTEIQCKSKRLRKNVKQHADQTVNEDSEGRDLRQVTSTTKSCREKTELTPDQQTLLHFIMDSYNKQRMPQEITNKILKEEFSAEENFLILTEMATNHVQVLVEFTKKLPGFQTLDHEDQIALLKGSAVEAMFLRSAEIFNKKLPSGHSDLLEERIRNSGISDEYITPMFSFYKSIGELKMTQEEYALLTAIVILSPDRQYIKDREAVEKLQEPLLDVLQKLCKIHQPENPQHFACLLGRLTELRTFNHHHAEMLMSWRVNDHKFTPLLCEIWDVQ
Vitamin D3 receptor (Homo sapiens), sequence (P11473 whole entry, looked up): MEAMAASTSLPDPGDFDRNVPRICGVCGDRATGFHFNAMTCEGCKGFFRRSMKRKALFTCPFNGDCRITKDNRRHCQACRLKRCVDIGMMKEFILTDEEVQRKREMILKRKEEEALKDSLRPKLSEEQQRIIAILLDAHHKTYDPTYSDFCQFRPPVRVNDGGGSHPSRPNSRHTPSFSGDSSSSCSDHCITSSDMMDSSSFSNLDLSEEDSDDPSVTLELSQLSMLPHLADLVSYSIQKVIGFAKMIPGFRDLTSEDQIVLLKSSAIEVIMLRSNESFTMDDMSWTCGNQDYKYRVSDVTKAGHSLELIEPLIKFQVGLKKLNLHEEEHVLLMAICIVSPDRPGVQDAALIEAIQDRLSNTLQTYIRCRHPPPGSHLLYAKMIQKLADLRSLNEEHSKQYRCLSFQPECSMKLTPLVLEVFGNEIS
Peroxisome proliferator-activated receptor delta (Homo sapiens), sequence (Q03181 whole entry, looked up): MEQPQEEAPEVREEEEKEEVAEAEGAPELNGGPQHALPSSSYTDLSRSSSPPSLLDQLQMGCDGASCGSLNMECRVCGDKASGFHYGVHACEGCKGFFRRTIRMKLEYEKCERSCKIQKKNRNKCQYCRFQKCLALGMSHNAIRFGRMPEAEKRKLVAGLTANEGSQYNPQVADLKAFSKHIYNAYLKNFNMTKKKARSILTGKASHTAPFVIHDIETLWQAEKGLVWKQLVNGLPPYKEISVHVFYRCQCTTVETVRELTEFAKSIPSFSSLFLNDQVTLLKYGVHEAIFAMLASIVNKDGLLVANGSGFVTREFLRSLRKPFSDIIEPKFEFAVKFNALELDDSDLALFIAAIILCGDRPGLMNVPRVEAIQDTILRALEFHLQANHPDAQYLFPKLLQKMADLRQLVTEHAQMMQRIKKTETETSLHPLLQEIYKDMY
Aryl hydrocarbon receptor (Homo sapiens), sequence (P35869 whole entry, looked up): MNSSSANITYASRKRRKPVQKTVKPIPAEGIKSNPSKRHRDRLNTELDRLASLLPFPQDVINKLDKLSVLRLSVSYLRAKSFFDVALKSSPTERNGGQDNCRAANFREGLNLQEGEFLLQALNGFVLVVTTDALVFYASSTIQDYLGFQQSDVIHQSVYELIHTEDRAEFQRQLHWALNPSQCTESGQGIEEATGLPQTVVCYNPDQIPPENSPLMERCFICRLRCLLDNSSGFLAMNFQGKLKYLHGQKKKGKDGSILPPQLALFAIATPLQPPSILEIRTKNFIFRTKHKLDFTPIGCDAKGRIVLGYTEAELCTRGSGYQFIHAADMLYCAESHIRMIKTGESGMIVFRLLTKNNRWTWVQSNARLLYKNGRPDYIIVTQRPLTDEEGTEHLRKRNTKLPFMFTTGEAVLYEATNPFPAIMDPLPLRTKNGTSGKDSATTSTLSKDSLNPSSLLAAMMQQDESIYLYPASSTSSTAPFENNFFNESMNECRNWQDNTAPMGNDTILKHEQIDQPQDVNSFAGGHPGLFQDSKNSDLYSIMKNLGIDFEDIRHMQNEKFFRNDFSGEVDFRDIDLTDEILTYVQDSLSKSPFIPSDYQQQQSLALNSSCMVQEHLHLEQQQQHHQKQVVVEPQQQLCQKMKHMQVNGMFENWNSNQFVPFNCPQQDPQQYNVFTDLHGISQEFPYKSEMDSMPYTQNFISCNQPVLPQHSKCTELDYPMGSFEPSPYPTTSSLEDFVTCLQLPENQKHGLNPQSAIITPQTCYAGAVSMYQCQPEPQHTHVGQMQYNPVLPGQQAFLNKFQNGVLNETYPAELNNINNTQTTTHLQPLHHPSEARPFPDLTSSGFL

For `N#Cc1ccc(Cl)cc1`, the Potency result in experiment [1], in [2], in [3], in experiment [4], in experiment [5] and in experiment [6] was “inactive” throughout. For the same compound, the Potency result in experiment [7], in [8], in [10], in experiment [12], in experiment [13] and in experiment [14] was “inactive” throughout. Besides, the result in experiment [9], in experiment [11], in experiment [15] and in experiment [16] was inactive.
Turning to `O=[N+]([O-])C(Br)(CO)CO`, the Potency in [1] was 61.1 µM (active). Also, the Potency entry in experiment [2], in experiment [3], in experiment [4], in [5], in experiment [17] and in experiment [7] was “inactive” in each case. For the same compound, the Potency entry in experiment [8], in [12], in [18], in [19], in experiment [13] and in experiment [14] was “inactive” each time. Besides, the outcome in experiment [9], in [11] and in [20] was inactive.
Regarding `ClC=C(Cl)Cl`, the Potency result in experiment [1], in experiment [2], in [3], in experiment [4], in [5] and in experiment [6] was “inactive” in each case. Also, the Potency result in experiment [7], in experiment [8], in [10], in experiment [12], in [18] and in experiment [19] was “inactive” in each case. The Potency entry in experiment [14] is “inactive”. In addition, the compound was called inactive in experiment [9], in experiment [11] and in [20].
In the case of `CC(C)(CCl)C(=O)Cl`, the Potency entry in experiment [1], in experiment [2], in experiment [3], in experiment [4], in experiment [5] and in experiment [6] was “inactive” each time. Moreover, the Potency result in experiment [7], in experiment [8], in experiment [18], in experiment [13] and in experiment [14] was “inactive” throughout. Further, the result in experiment [11] and in experiment [16] was inactive.
Regarding `CCOP(=O)(OCC)Oc1ccc([N+](=O)[O-])cc1`, the Potency result in experiment [1], in experiment [2], in experiment [3], in experiment [4], in experiment [7] and in experiment [8] was “inactive” each time. Moreover, the Potency entry in experiment [10], in experiment [18], in experiment [13] and in [14] was “inactive” throughout. The Potency in [5] is 22.1 µM (active). The outcome in experiment [9], in experiment [11], in experiment [20], in experiment [15] and in experiment [16] was inactive.
`CCCCC(CC)COP(=O)(Oc1ccccc1)Oc1ccccc1` (stereo not drawn): the Potency result in [1], in experiment [2], in experiment [3], in [4], in experiment [5] and in experiment [17] was “inactive” each time. The Potency entry in [7], in experiment [8], in experiment [12], in experiment [13] and in experiment [14] was “inactive” throughout. Also, the result in [9], in [11], in experiment [20] and in [16] was inactive.
For `COc1c(C(C)(C)C)cc([N+](=O)[O-])c(C)c1[N+](=O)[O-]`, the Potency entry in experiment [1], in [2], in [3], in experiment [4], in experiment [5] and in experiment [17] was “inactive” throughout. For the same compound, the Potency result in experiment [6], in [7], in experiment [8], in experiment [12], in [18] and in experiment [13] was “inactive” each time. For the same compound, the Potency result in experiment [14] was “inactive”. The outcome in experiment [9], in experiment [11], in [15] and in experiment [16] was inactive.
On to `CCCCCCCCCC(=O)O[C@H]1CC[C@H]2[C@@H]3CCC4=CC(=O)CC[C@@H]4[C@H]3CC[C@]12C`, for which the Potency result in [1], in experiment [2], in experiment [3], in experiment [4], in experiment [5] and in [17] was “inactive” each time. Besides, the Potency entry in experiment [7], in experiment [12], in experiment [18], in experiment [19], in experiment [13] and in experiment [14] was “inactive” each time. Moreover, the outcome in [9], in experiment [11], in [20] and in experiment [16] was inactive.
For `CCCN(CC1CC1)c1c([N+](=O)[O-])cc(C(F)(F)F)cc1[N+](=O)[O-]`, the Potency entry in [1], in experiment [2], in experiment [3], in experiment [4], in [5] and in experiment [17] was “inactive” in each case. Also, the Potency entry in [6], in [7], in experiment [8], in experiment [10], in experiment [12] and in experiment [18] was “inactive” in each case. For the same compound, the Potency result in [19], in [13] and in experiment [14] was “inactive” in each case. The compound was called inactive in [9], in [11] and in experiment [20].
